PubChem BioAssay (NCI)
About 79,000 compounds went through this panel and 15% of them were active in at least one assay; those are over-represented in the sample as a whole. Unmarked numbers belong to inactive results. Activity calls are given as the source filed them. Rule as the data show it: active = growth inhibition above about 70%; inactive = the rest.

Key:
[1] = NCI Yeast Anticancer Drug Screen. Data for the rad50 strain (AID 155);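 also: 0% = growth of vehicle-only cultures of the same strain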; conditions: S. cerevisiae rad50 strain growth inhibition; at 50.0 µM; hits give high values
Summary of the method: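 Genetically altered yeast (DNA repair pathway); compound treatment; growth inhibition vs vehicle ctrl.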

[2] = NCI Yeast Anticancer Drug Screen. Data for the mec2-1 strain (AID 157); conditions: S. cerevisiae mec2-1 strain, at 50.0 µM, hits give high values
Summary of the method: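 Compounds were applied to mec2-1 yeast cells. Their growth was then compared with that of vehicle-treated cultures to give growth inhibition.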

[3] = NCI Yeast Anticancer Drug Screen. Data for the sgs1 mgt1 strain (AID 161);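 also: 0% = growth of cultures given vehicle only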; conditions: S. cerevisiae sgs1 mgt1 strain, at 50.0 µM, hits give high values
Summary of the method: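 Growth of a repair-deficient yeast mutant was monitored after compound treatment and expressed as inhibition relative to vehicle-treated cultures.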

[4] = NCI Yeast Anticancer Drug Screen. Data for the cln2 rad14 strain (AID 165);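 also: 0% = growth equal to vehicle treated cultures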; conditions: S. cerevisiae cln2 rad14 strain, at 50.0 µM, hits give high values
Summary of the method: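 Strain: cln2 rad14 yeast, altered in cell cycle control and DNA damage repair. Read-out: growth inhibition vs vehicle.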

[5] = NCI Yeast Anticancer Drug Screen. Data for the bub3 strain (AID 167); conditions: S. cerevisiae bub3 mutant strain, at 50.0 µM, hits give high values
Summary of the method: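 Yeast carrying a defined mutation is treated with each compound, and growth is compared with that of vehicle-exposed cells to give inhibition.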

[6] = NCI Yeast Anticancer Drug Screen. Data for the mlh1 rad18 strain (AID 175); conditions: S. cerevisiae mlh1 rad18 strain growth inhibition; at 50.0 µM; hits give high values
Summary of the method: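 A repair-deficient yeast strain is exposed to test compound, and growth is scored relative to vehicle-treated controls.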

Row | SMILES | growth inhibition [1] | growth inhibition [2] | growth inhibition [3] | growth inhibition [4] | growth inhibition [5] | growth inhibition [6]
1 | COc1cccc2c1C(c1ccc3ccccc3c1)OC2=O (centres undefined) | -22.2% | -11.4% | -27.6% | 12.8% | -25.4% | -15.5%
2 | CC(C)CCCOC(=O)c1ccccc1 | 3.05% | -6.5% | -1.65% | -3.2% | 21.6% | -1%
3 | CCOC(=O)C(O)(C#CC(C)C)C1CCCC1 (centres undefined) | -15% | 13% | -4.65% | 5% | -6.4% | -6.65%
4 | CCN(CC)CCCNc1cc(O)cc2cccnc12 | -1.5% | 5% | 26.6% | 2.6% | 2.3% | -0.35%
5 | C[C@@]12CCC(=O)c3coc(c31)C(=O)c1cc3c(cc12)C(=O)C=CC3=O | 92% (active) | 93.2% (active) | 93.2% (active) | 91.4% (active) | 92.2% (active) | 91.9% (active)
6 | C(=C\C[P+](c1ccccc1)(c1ccccc1)c1ccccc1)/C[P+](c1ccccc1)(c1ccccc1)c1ccccc1 | 12.3% | 13% | 4.95% | -5.55% | -2.75% | 27.9%
7 | CC(C)(C)CC(C)(C)NS(=O)(=O)NC(C)(C)CC(C)(C)C | 1.1% | -31.1% | -9.15% | -57.3% | 1.45% | 0.7%
8 | Cc1cc(Cl)cc(C(=O)O)c1O | 5.7% | -9.25% | 0.1% | -12.7% | -8.05% | -8%
9 | NC(=S)SC1=NNC2(C(=O)N1)c1ccccc1-c1ccccc12 | -11.6% | -33.6% | 14.2% | -6.7% | 5.7% | 14.6%
10 | CCCCc1cc(/C=N\NC(N)=O)c2ccccc2n1 | -0.6% | -14.2% | -1.1% | 1.45% | -5.35% | 18.8%
11 | c1ccc(-c2cc3cc4c(cc3[nH]2)Oc2ccccc2O4)cc1 | 5.45% | 14.4% | 18.4% | 10.8% | 5.2% | 3.1%
12 | Cc1nc(N)[nH]c(=O)c1CCCN=Cc1ccccc1 | 8.5% | 56.5% | 2.8% | 18.5% | 92.2% (active) | 51.1%
13 | CC(=O)OC1/C=C(/C)CCC2OC2(C)CC2OC(=O)C3(CC3)C12 (centres undefined) | 0.85% | -20.5% | -2% | 10.7% | 1% | -7.2%
14 | COc1ccc(C2(O)c3ccccc3C(=O)c3ccc(OC)cc32)cc1 (centres undefined) | -3.15% | -10.6% | 4.15% | 14.8% | -11.1% | -10.5%
15 | Cc1cc(C)c2c(=O)n(-c3ccc(Br)cc3)c(=S)n(-c3ccc(Br)cc3)c2n1 | 19.2% | 4.35% | -3.2% | 12.8% | -3.85% | 23.5%
16 | NNC(=O)COCC(=O)NN | -17.5% | -27.2% | -24.5% | -9.1% | -15.2% | -25.1%
17 | O=C1c2cc([N+](=O)[O-])ccc2-c2c(F)cc(F)cc21 | -58.5% | -8.05% | 9.35% | -50.4% | -2.1% | -10.7%
18 | CCOC(=O)C1=C(C(=O)c2ccc(C)cc2)C(c2ccc([N+](=O)[O-])cc2)C(C(=O)c2ccc(C)cc2)=C(C(=O)OCC)N1 | -27.3% | -18.2% | -8.9% | -12.4% | -14.9% | -11.7%
19 | Cn1c2ccccc2c2ccc3c(c21)C(=O)C(c1ccccc1)=CC3=O | 19.7% | -21.2% | -10.3% | 17.6% | -28.3% | -5.85%
20 | C[N+]1(C)CC=C(N2CCOCC2)CC1 | -27.6% | -25.1% | -18.8% | -30% | -12.9% | -14.4%

Row | SMILES | growth inhibition [1] | growth inhibition [2] | growth inhibition [3] | growth inhibition [4] | growth inhibition [5] | growth inhibition [6]
21 | COC(=O)CC1(O)C=C(C)C(=O)c2ccccc21 (centres undefined) | 4.9% | -5.7% | -19.2% | -19% | 25.2% | -11.2%
22 | Cc1cc(N=Nc2ccc(C(=O)O)cc2)c(N)cc1N | -34.5% | -5.55% | -7.1% | -21.4% | 9.7% | -7.5%
23 | C[N+](C)(CCCN1C(=O)c2cccc3c(Br)ccc(c23)C1=O)Cc1ccc(Cl)c(Cl)c1 | 97.8% (active) | 98% (active) | 98.3% (active) | 95.8% (active) | 95.7% (active) | 98% (active)
24 | Clc1ccc(-c2nc3ccccc3cc2N2CCOCC2)cc1 | 70.5% (active) | 52% | 47.9% | 49.7% | 39.5% | 82.5% (active)
25 | CCCCNC(=O)OCC | -34.5% | -25.6% | 2.4% | -26.8% | -0.35% | 5.9%
26 | NC(=O)C(Cc1ccc(O)cc1)NC(=O)c1cccnc1 (centres undefined) | -7.3% | 0.7% | -0.95% | -2.05% | -9.05% | 4.35%
27 | O=C(O)CNC(=O)C(=O)c1c[nH]c2ccc([N+](=O)[O-])cc12 | -6.5% | -27.8% | 1.05% | -7.8% | -2.1% | 0.2%
28 | C=C1C(OC(C)=O)CC(OC(C)=O)C2(C)C(OC(C)=O)C(OC(C)=O)C3=C(C)C(OC(=O)/C=C/c4ccccc4)CC(C(OC(C)=O)C12)C3(C)C (centres undefined) | 4.8% | -12.1% | 5.6% | -4.75% | 20.6% | 15.6%
29 | COc1ccc(/C=C2\N=C(c3ccccc3)OC2=O)c(OC)c1C | -6.1% | -4.9% | -1.65% | -60.4% | 1.9% | -9.95%
30 | COC(=O)c1nc[nH]c1C(=O)OC | 10.2% | -25.9% | 15.8% | 4% | -0.8% | 12.6%
31 | CSc1nc(-c2ccc(C)cc2)c(C#N)c(=O)[nH]1 | 6.25% | 4.9% | -9.45% | 24.2% | 0.4% | -55.9%
32 | COc1ccc2cc1Oc1ccc(cc1)CC1c3c(cc(OC)c4c3Oc3cc5c(cc3O4)CCNC5C2)CCN1C (centres undefined) | -15.9% | -31.6% | -12.2% | -1.1% | -38.8% | -25.1%
33 | C[N+]1(CC(O)c2ccccc2)CCCC1 (centres undefined) | 3.55% | 13.3% | -0.25% | 32.6% | 6.3% | -10.8%
34 | COC(=O)c1cncn1C1CC1 | 8.25% | -7.1% | -3.2% | -58.5% | -2.95% | -8.2%
35 | NC1CC1 | -8.4% | -1.1% | -4.6% | -9.95% | 11.6% | -22.9%
36 | O=C(NNc1ccccc1)NNc1ccccc1 | 32.8% | 21.4% | 45.3% | 46.3% | 20.8% | 29.8%
37 | C/C(=N\NC(=O)CC(=O)N(C(=O)c1ccc(Cl)cc1)c1ccc(C)cc1)c1ccccc1O | -2.05% | -26% | -10.2% | 5.9% | -1.3% | -29.6%
38 | CN(CCO)CCN1c2ccccc2Sc2ccccc21 | -12.7% | -26.3% | -10.2% | -13.9% | -5.8% | -0.65%
39 | CCCC(O)C(C)(C)[N+](=O)[O-] (centres undefined) | 60.9% | 5.45% | 12.9% | -2.85% | 8% | 9.95%
